Hits are enriched below; roughly 6.8% of the tested compounds scored in any of these assays.
KB-3-1 tox: KB-3-1 parental cell cytotoxicity; hit rate 1.4% among 400,000; AID 1347075; Potency, µM (doses to about 46.1 µM), actives largely listed as cytotoxic; KB-3-1 viability, CellTiter-Glo ATP luminescence, 72 h; note: nearly all actives have a fitted effect of over 60% in size
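Parental KB-3-1 adenocarcinoma cells in phenol-red-free DMEM with 10% FBS were pin-treated with compounds at several concentrations, incubated 72 h at 37 °C, and viability read by CellTiter-Glo luminescence; concentration-effect curves were fitted after normalization.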
MCF10A rerep: induces DNA re-replication in MCF 10a normal breast cells; MCF 10A DNA re-replication, Hoechst nuclear intensity, 48 h; Potency, µM (top dose mostly 46.1 µM), actives largely listed as activators; hit rate 2.9% among 350,000; note: nearly all actives have a fitted effect of over 50% in size
KB-V1 MDR tox: KB-V1 MDR subline cytotoxicity | AID 1347076 | KB-V1 MDR cells viability, CellTiter-Glo, 72 h | Potency, µM (series often up to 46.1 µM), hits mostly cytotoxic | hit rate 3.4% among 400,000; note: nearly all actives have a fitted effect of over 60% in size
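Drug-selected KB-V1 cells, grown in DMEM lacking phenol red with 10% FBS, receive compound titrations; after three days at 37 degrees C, surviving cell ATP is quantified by CellTiter-Glo luminescence and responses normalized and curve-fitted.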
PINK1 expr mod: modulators of PINK1 expression; Potency, µM (highest dose often 76.6 µM), most hits filed as activators; hit rate 0.2% among 410,000; PINK1 immunofluorescence, high-content cytometry, 24 h; active = well fitted activation curve with a large enough effect; inconclusive = small, poorly fitted or top-dose-only effect; cell line not stated here; note: nearly all actives have a fitted effect of over 65% in size
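PINK1 protein level read as immunofluorescence by microplate cytometer in a fixed, stained stable cell line after 24 h exposure to five compound concentrations, with CCCP as control.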
SW480 rerep: inducers of DNA re-replication in SW480 colon cancer cells | SW480 DNA re-replication, Hoechst DNA content imaging, 48 h | Potency, µM (top dose mostly 46.1 µM), hits mostly activators | hit rate 1.8% among 340,000; note: nearly all actives have a fitted effect of over 55% in size
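Cells (250 per well) received 23 nL compound or DMSO by pin tool and were kept 48 hr at 37 C, 5% CO2. Nuclei were then stained with Hoechst for 40 min and scanned for DNA content.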
PTAP TSG101 blk: blocks PTAP/TSG101 interaction to inhibit HIV-1 budding; Potency, µM (titrated, usually from 115 µM), most hits filed as inhibitors; Fluorescence polarization, FITC-PTAP peptide / Tsg101 binding; 340,000 tested, under 10 active; active = well fitted inhibition curve with a large enough effect in the main read-out, with a control signal flat, not every such curve was filed as active; inconclusive = small, poorly fitted or top-dose-only effect, or effect the other way, or a change in a side signal; inactive = no such curve, though single readings can be large or run the other way
Target sequence (Q99816 whole entry, looked up): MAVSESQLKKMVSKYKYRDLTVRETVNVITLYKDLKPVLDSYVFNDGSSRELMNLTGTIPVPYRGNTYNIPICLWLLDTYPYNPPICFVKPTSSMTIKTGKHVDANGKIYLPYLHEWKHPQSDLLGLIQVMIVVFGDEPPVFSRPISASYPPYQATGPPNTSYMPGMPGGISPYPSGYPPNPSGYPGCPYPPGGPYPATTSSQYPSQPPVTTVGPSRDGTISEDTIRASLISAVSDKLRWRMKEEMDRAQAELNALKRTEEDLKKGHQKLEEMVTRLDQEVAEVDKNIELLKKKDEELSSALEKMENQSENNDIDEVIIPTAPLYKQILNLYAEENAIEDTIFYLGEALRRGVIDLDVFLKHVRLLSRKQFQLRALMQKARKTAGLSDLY
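Tsg101 binding domain (10 uM final) was mixed with compound and a FITC-labeled PTAP peptide (50 nM final) in HEPES pH 7.5 buffer with NaCl, Tween 20, EDTA and TCEP; fluorescence polarization was read after 20 min at r.t.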
Numbers stand for hits; ! = not confirmed by another sample; [ ] = dose if it differs, or a comment. Unless noted, calls come from the whole dose curve; as a rule, active = well fitted curve in the direction sought with a large enough effect; inconclusive = small, poorly fitted or top-dose-only effect, or another doubt; inactive = no such curve, though single readings can be large; an effect the other way counts as inactive or inconclusive.

Results for C=CCOc1ccc(C2CC(C)=NN2c2ccccc2)cc1 (stereo not given) ?
KB-3-1 tox: inactive; MCF10A rerep: 21µM; KB-V1 MDR tox: inconclusive; PINK1 expr mod: inactive; SW480 rerep: inconclusive; PTAP TSG101 blk: inactive

What do the screens show for `COc1ccc(CNC(=O)c2cccc(NC(=O)c3ccccc3)c2)cc1`?
KB-3-1 tox: inactive; MCF10A rerep: inactive; KB-V1 MDR tox: inactive; PINK1 expr mod: inactive; SW480 rerep: inactive; PTAP TSG101 blk: inactive

How did CC1CCN(c2nc3ccc(C(=O)NCCCN4CCCCC4)cc3s2)CC1 do in these assays?
KB-3-1 tox: inactive; MCF10A rerep: inactive; KB-V1 MDR tox: inactive; PINK1 expr mod: inactive; SW480 rerep: inactive; PTAP TSG101 blk: inactive

What do the screens show for `O=C(CCCN1CCC(C(=O)c2ccc(F)cc2)CC1)c1ccc(F)cc1`?
KB-3-1 tox: inactive; MCF10A rerep: 21µM!; KB-V1 MDR tox: inactive; PINK1 expr mod: inactive; SW480 rerep: inactive; PTAP TSG101 blk: inactive

How did CSc1cccc(NC(=O)NCc2cccc(CNC(=O)Nc3cccc(SC)c3)c2)c1 do in these assays?
KB-3-1 tox: inconclusive; MCF10A rerep: 7.3µM; KB-V1 MDR tox: inactive; PINK1 expr mod: inactive; SW480 rerep: inactive; PTAP TSG101 blk: inactive

How did COc1ccc(OC)c2sc(NC(=O)CCSc3ccccc3)nc12 do in these assays?
KB-3-1 tox: inactive; MCF10A rerep: inactive; KB-V1 MDR tox: inactive; PINK1 expr mod: inactive; SW480 rerep: inactive; PTAP TSG101 blk: inactive

What do the screens show for `N#Cc1c(N(CC(=O)O)CC(=O)O)sc(C(=O)O)c1CC(=O)O`?
MCF10A rerep: inactive; SW480 rerep: inactive

Results for Cc1nc(-c2ccccn2)sc1C(=O)O ?
KB-3-1 tox: inactive; MCF10A rerep: inactive; KB-V1 MDR tox: inactive; PINK1 expr mod: inactive; SW480 rerep: inactive; PTAP TSG101 blk: inactive

Results for CCOc1ccc(Nc2oc(-c3cccc(Cl)c3)nc2C#N)cc1 ?
KB-3-1 tox: inactive; MCF10A rerep: 16µM; KB-V1 MDR tox: inactive; PINK1 expr mod: inactive; SW480 rerep: inconclusive; PTAP TSG101 blk: inactive

How did C=CCn1cnc2c(c1=O)c1nc3ccccc3nc1n2/N=C/c1cccc(OC)c1OC do in these assays?
KB-3-1 tox: inactive; MCF10A rerep: inactive; KB-V1 MDR tox: 23.1µM; PINK1 expr mod: inactive; SW480 rerep: inactive; PTAP TSG101 blk: inactive

How did N#CC1CN(C(c2ccccc2)c2ccccc2)C1 do in these assays?
KB-3-1 tox: inactive; MCF10A rerep: inactive; KB-V1 MDR tox: inactive; PINK1 expr mod: inactive; SW480 rerep: inactive; PTAP TSG101 blk: inactive

How did Cc1ccc(-n2c(-c3cccc(C)c3)n[nH]c2=S)cc1 do in these assays?
KB-3-1 tox: inactive; MCF10A rerep: 20.6µM; KB-V1 MDR tox: inactive; PINK1 expr mod: inactive; SW480 rerep: inconclusive; PTAP TSG101 blk: inactive

What do the screens show for `Cc1nc2ccccc2nc1CN1CCOc2ccc(C(C)(O)COc3ccccc3)cc2C1` (stereo not given)?
PINK1 expr mod: inactive

How did CCN(CC(=O)NC(C)C)Cc1nc2c(Br)cc(Br)cc2c(=O)[nH]1 do in these assays?
KB-3-1 tox: inactive; MCF10A rerep: inactive; KB-V1 MDR tox: 9.2µM; PINK1 expr mod: inactive; SW480 rerep: inactive; PTAP TSG101 blk: inactive

What do the screens show for `CCN(CC)CCCC(C)NC(=O)c1c(NC(=O)c2ccccc2)sc2c1CCCC2` (stereo not given)?
KB-3-1 tox: inactive; MCF10A rerep: 4.6µM; KB-V1 MDR tox: inactive; PINK1 expr mod: inactive; SW480 rerep: inconclusive; PTAP TSG101 blk: inactive

Results for COc1ccc(C(=O)Nc2ccc(-c3cc4ccccc4oc3=O)c(C)c2)cc1Br ?
KB-3-1 tox: inactive; KB-V1 MDR tox: inconclusive; PINK1 expr mod: inactive

How did Cc1ccc(-n2nnnc2SCC(=O)N2CCc3ccccc3C2)cc1 do in these assays?
KB-3-1 tox: inactive; MCF10A rerep: inactive; KB-V1 MDR tox: inactive; PINK1 expr mod: inactive; SW480 rerep: inactive; PTAP TSG101 blk: inactive

What do the screens show for `O=C(Cc1ccc(Cl)cc1)NCC(c1cccs1)S(=O)(=O)c1ccc(F)cc1` (stereo not given)?
KB-3-1 tox: inactive; KB-V1 MDR tox: inactive; PINK1 expr mod: inactive

What do the screens show for `Cc1ccc(CNC(=O)C2CCN(S(=O)(=O)c3c(C)noc3/C=C/c3cccs3)CC2)cc1`?
PINK1 expr mod: inactive

What do the screens show for `O=C(Nc1cccc(-c2csc(Nc3ccc(Cl)cc3)n2)c1)c1cc([N+](=O)[O-])cc(C(F)(F)F)c1`?
KB-3-1 tox: inconclusive; MCF10A rerep: 9.2µM; KB-V1 MDR tox: inactive; PINK1 expr mod: inactive; SW480 rerep: inactive; PTAP TSG101 blk: inactive

Results for CCc1nc2ccccc2[nH]1 ?
KB-3-1 tox: inactive; MCF10A rerep: inactive; KB-V1 MDR tox: inactive; PINK1 expr mod: inactive; SW480 rerep: inactive; PTAP TSG101 blk: inactive

What do the screens show for `CCCC(=O)NC(=S)Nc1cccc(Cl)c1N1CCCCC1`?
KB-3-1 tox: inconclusive; MCF10A rerep: inconclusive; KB-V1 MDR tox: 18µM; PINK1 expr mod: inactive; SW480 rerep: inactive; PTAP TSG101 blk: inactive

What do the screens show for `O=[N+]([O-])c1cc(Br)c(Nc2ccccc2)c([N+](=O)[O-])c1`?
KB-3-1 tox: inconclusive; MCF10A rerep: inconclusive; KB-V1 MDR tox: 16µM; PINK1 expr mod: inactive; SW480 rerep: inconclusive; PTAP TSG101 blk: inactive

How did COc1ccc(-c2noc(CCC(=O)N(C)c3cc(Cl)ccc3OC)n2)cc1 do in these assays?
KB-3-1 tox: inactive; KB-V1 MDR tox: inactive; PINK1 expr mod: inactive

How did Cc1ccc(Nc2nnc(SCC(=O)Nc3ccccc3[N+](=O)[O-])s2)cc1 do in these assays?
KB-3-1 tox: inactive; MCF10A rerep: inactive; KB-V1 MDR tox: inconclusive; PINK1 expr mod: inactive; SW480 rerep: inactive; PTAP TSG101 blk: inactive

How did COc1ccc(-c2cc(C(=O)OCC(=O)c3cccc([N+](=O)[O-])c3)c3cc(C)ccc3n2)cc1 do in these assays?
KB-3-1 tox: inactive; MCF10A rerep: 18µM; KB-V1 MDR tox: inactive; PINK1 expr mod: inactive; SW480 rerep: inactive; PTAP TSG101 blk: inactive

Results for NC1=NN=C(N2N=C(c3ccc(Br)cc3)CC2(O)C(F)(F)F)n2ncnc2C1 (stereo not given) ?
KB-3-1 tox: inactive; MCF10A rerep: inactive; KB-V1 MDR tox: inactive; PINK1 expr mod: inactive; SW480 rerep: inactive; PTAP TSG101 blk: inactive

How did O=C(NC(=O)N1CCN(c2cccc(Cl)c2)CC1)c1ccc(Cl)cc1 do in these assays?
KB-3-1 tox: inactive; MCF10A rerep: 5.2µM; KB-V1 MDR tox: inconclusive; PINK1 expr mod: inactive; SW480 rerep: inactive; PTAP TSG101 blk: inactive

What do the screens show for `CCN1CCN(Cc2ccc(NC(=O)c3cc(NC(=O)c4nccnc4N)cc(OC)c3)cc2C(F)(F)F)CC1`?
KB-3-1 tox: inactive; MCF10A rerep: inconclusive; KB-V1 MDR tox: inactive; PINK1 expr mod: inactive; SW480 rerep: inactive[9.22 µM]; PTAP TSG101 blk: inactive

How did Cc1ccc(-c2noc(CSc3nnc(CCc4ccccc4)n3-c3ccccc3)n2)cc1 do in these assays?
KB-3-1 tox: inactive; MCF10A rerep: inconclusive; KB-V1 MDR tox: inconclusive; PINK1 expr mod: inactive; SW480 rerep: inactive; PTAP TSG101 blk: inactive

Results for CN(CC(=O)Nc1ccccc1C(F)(F)F)C(=O)COc1ccccc1Cc1ccccc1 ?
KB-3-1 tox: inactive; MCF10A rerep: inactive; KB-V1 MDR tox: 8.2µM; PINK1 expr mod: inactive; SW480 rerep: inconclusive; PTAP TSG101 blk: inactive

What do the screens show for `O=C(Nc1cccc(Cl)c1)c1c(NC(=O)C(F)(F)F)sc2c1CCCC2`?
KB-3-1 tox: inconclusive; KB-V1 MDR tox: 12µM; PINK1 expr mod: 40µM
